Source: PubChem BioAssay
The source made the active and inactive calls.

Experiments:
Albumin (Bos taurus) = Albumin (Bos taurus) (UniProt P02769); test: compounds binding labelled BSA control protein – biochemical, small-molecule microarray, Alexa647 label, 635/667 nm fluorescence, artefact control for SMM control protein annotation, profiling panel (AID 1118); details: BSA-A647 binding, fluorescence 635 nm, higher = more signal;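 also: score merges 667 nm emission intensity and signal-to-noise per printed compound spot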
[1] = probe aXIP binding to arrayed compounds – biochemical, NeuroSMM set, 635/667 nm fluorescence, primary screen (AID 1119); details: small-molecule microarray, higher = more signal, called active from +8 up or from −8 down;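 also: probe is the protein aXip251-270 applied at 1 µg/mL to compound-printed slides; binding of probe to printed compounds measured as 667 nm fluorescence plus signal to noise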
[2] = probe aNOTCH3 binding on compound microarray – biochemical, small-molecule microarray, 635/667 nm fluorescence, primary screen (AID 1120); details: higher = more signal;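 also: probe is a biotin-tagged antibody raised against NOTCH3 rather than NOTCH3 protein; score merges spot fluorescence near 667 nm with spot signal to noise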
[3] = probe aNOTCH2 binding on compound microarray – biochemical, small-molecule microarray, 635/667 nm fluorescence, primary screen (AID 1121); details: higher = more signal;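 also: score merges feature fluorescence read at 667 nm with its signal to noise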
[4] = target: Carbonic anhydrase 2 (Homo sapiens) (UniProt P00918); test: compounds binding carbonic anhydrase 2 – biochemical, small-molecule microarray, Alexa647-labelled CAII, profiling panel (AID 1122); details: CAII-A647 binding fluorescence, higher = more signal
[5] = COS7 lysate on small-molecule microarray, probe aHis, 635 nm (AID 1123); details: COS7 cell lysate, fluorescence, higher = more signal;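 also: z-score combines 667nm fluorescence intensity with signal-to-noise per printed compound spot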
[6] = probe aLAP1 signal on lysate-treated microarray – cell lysate, small-molecule microarray, COS7 lysate, primary screen (AID 1124); details: probe aLAP1, fluorescence, higher = more signal;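 also: lysate comes from COS7 cells expressing LAP1 and is applied at 0.3 µg/mL; score merges spot fluorescence near 667 nm with signal-to-noise over triplicate slides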
Sam68 (KHDRBS1) = test: compounds binding KHDRBS1 protein – biochemical, small-molecule microarray, 635 nm fluorescence, primary screen (AID 1125); details: higher = more signal;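 also: score merges 667 nm channel intensity with signal to noise over triplicate slides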
[7] = test system: Chordin-like protein 2 (CHRDL2); test: compounds binding chordin-like 2 – biochemical, small-molecule microarray, 635 nm fluorescence, primary screen (AID 1126); details: fluorescence 635 nm, higher = more signal;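 also: printed compound slides probed with Chrdl2 protein at 4 µg/mL for 1 h at 4 C; score merges 667 nm emission intensity with signal to noise over three replicate slides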
[8] = target: Concanavalin-A (Canavalia ensiformis) (UniProt P02866); test: compounds binding concanavalin A lectin – biochemical, small-molecule microarray, Alexa647 label, 635 nm, artefact control for SMM control protein annotation, primary screen (AID 1127); details: ConA-A647 binding fluorescence, higher = more signal;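 also: z combines 667 nm emission intensity with signal-to-noise across three replicate slides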
Sequence of Concanavalin-A (Canavalia ensiformis) (P02866 whole entry, looked up): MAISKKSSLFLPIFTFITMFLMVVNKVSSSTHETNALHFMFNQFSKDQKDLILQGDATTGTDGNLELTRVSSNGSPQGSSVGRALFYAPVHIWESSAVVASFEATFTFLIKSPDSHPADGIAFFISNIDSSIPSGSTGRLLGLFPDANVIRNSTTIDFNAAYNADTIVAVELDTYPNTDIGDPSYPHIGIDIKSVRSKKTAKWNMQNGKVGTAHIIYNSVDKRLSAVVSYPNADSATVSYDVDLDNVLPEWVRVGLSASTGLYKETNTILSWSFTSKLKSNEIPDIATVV

Sequence of Albumin (Bos taurus) (P02769 whole entry, looked up): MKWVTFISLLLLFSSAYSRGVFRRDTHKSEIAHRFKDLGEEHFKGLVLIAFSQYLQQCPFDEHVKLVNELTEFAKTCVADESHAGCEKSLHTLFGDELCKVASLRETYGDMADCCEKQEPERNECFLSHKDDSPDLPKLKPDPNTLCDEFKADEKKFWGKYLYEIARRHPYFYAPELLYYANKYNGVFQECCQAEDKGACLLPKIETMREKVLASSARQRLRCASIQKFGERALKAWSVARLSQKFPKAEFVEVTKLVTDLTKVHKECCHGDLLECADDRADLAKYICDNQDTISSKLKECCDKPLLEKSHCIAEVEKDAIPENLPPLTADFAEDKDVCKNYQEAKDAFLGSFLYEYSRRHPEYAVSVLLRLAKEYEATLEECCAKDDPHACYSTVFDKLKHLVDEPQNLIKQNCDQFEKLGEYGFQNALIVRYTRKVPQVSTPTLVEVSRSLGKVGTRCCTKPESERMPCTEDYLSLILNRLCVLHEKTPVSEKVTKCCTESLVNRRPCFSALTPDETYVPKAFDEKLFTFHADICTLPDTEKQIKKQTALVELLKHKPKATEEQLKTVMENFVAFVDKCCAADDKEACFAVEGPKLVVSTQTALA

Row | SMILES | composite z-score (Albumin (Bos taurus)) | composite Z-score [1] | composite z-score [2] | composite z-score [3] | composite z-score [4] | composite z-score [5] | composite z-score [6] | composite z-score (Sam68 (KHDRBS1)) | composite z-score [7] | composite z-score [8]
1 | CCOC(=O)C[C@H]1[C@H](OC(=O)c2ccc(-c3ccccc3)cc2)[C@@H](NC(=O)CC(C)C)c2cc(OCCCO)ccc2N1C(=O)c1ccc2ccccc2n1 | 0.363 | -0.122 (inactive) | 0.041 | -0.161 | 0.0808 | 1.19 | -0.259 | 0.787 | 0.0987 | 1.07
2 | Cc1ccc(S[C@]2(C(=O)NCc3ccccc3)CC(=O)N(C3CCCCC3)[C@@H]2c2ccc(CO)cc2I)cc1 | 0.0863 | -0.0202 (inactive) | 0.0301 | -0.133 | 0.459 | 2.13 | 0.658 | 1.23 | 0.338 | 1.14
3 | CCCCCN1CC=CC23O[C@@H]4/C=C\CCC(C)OC(=O)C4[C@H]2C(=O)N(C(CO)C(C)C)[C@@H]3C1=O (stereo not given in full) | 0.157 | 0.141 (inactive) | -0.247 | -0.182 | 0.824 | 0.337 | 0.57 | 0.132 | -0.461 | 0.192
4 | NCCCCCNC(=O)[C@H]1C[C@H]2C(=O)N3CCC[C@H]3C(=O)N2[C@H]1c1cccc(OCCO)c1 | 0.729 | 0.325 (inactive) | 0.185 | 0.0305 | 0.705 | 1.59 | 0.466 | 0.967 | 0.18 | 0.894
5 | COCCOC(=O)N1C(=O)[C@@]2(c3cc(C#CC4(O)CCCCCC4)ccc31)[C@H](C(=O)N1CCc3cc(OC)c(OC)cc3C1)[C@H]1C(=O)O[C@H](c3ccccc3)[C@H](c3ccccc3)N1[C@@H]2c1ccc(OCCO)cc1 | 0.121 | 0.28 (inactive) | -0.021 | -0.0617 | 0.515 | 0.535 | 0.272 | 1.31 | 0.666 | 1.12
6 | COC(=O)[C@@]1(Cc2ccc(F)cc2)[C@H]2c3cc(C(=O)N4CCCC4)n(CCc4c[nH]c5ccccc45)c3C[C@H]2CN1C(=O)c1ccccc1 | 1.11 | -0.263 (inactive) | 0.558 | 0.184 | 0.795 | 3.17 | 1.76 | 1.3 | 0.291 | 0.984
7 | COC(=O)[C@@]1(Cc2ccc(OC)cc2)[C@H]2c3cc(C(=O)N(C)C)n(Cc4ccc(C)o4)c3C[C@H]2CN1C(=O)c1ccccc1 | 0.814 | 1.24 (inactive) | 0.517 | 0.204 | 0.806 | 2.99 | 0.463 | 0.933 | -0.905 | 0.842
8 | CCCC[C@@H](O)C1=C(COC)C[C@H]2C(=O)N(Cc3ccccc3)C(=O)[C@H]2[C@H]1CO | 0.232 | -0.306 (inactive) | -0.214 | -0.0668 | 0.0793 | 0.368 | 0.263 | 0.651 | 0.293 | 0.455
9 | CCCC[C@@H]1C[C@H]1[C@@H](NC(=O)c1cccs1)c1ccccc1C(F)(F)F | 0.485 | -0.147 (inactive) | 0.265 | 0.0117 | 0.431 | 2.62 | 0.588 | 1.27 | -0.319 | 1.08
10 | CCCNC(=O)[C@@H]1c2ccccc2C(=O)N(Cc2ccc(OC(F)(F)F)cc2)[C@H]1c1ccc(CO)cc1 | 0.27 | -0.123 (inactive) | -0.0288 | -0.0326 | 0.158 | 0.677 | -0.374 | 0.416 | 0.102 | 0.0505
11 | COC(=O)C1(CC(C)C)C=C2C(=C(c3ccccc3)C(=O)C2C)CN1 (stereo not given) | 0.581 | 0.465 (inactive) | 1.31 | 0.54 | 0.502 | 2.15 | 0.407 | -0.213 | -0.521 | -0.991
12 | Oc1ccc2cc[n+](Cc3cc4c(cc3Br)OCO4)cc2c1 | -1.19 | -0.399 (inactive) | -0.333 | -0.108 | 0.908 | -0.129 | -0.127 | -0.538 | -0.496 | -0.985
13 | CC(C)(C)OC(=O)COc1cccc(C(=O)CCN2CCOCC2)c1 | 0.217 | 0.784 (inactive) | -0.0119 | -0.074 | -0.382 | 0.258 | -0.281 | 0.656 | 0.309 | -0.244
14 | C=CC[C@]1(C(=O)N2CCOCC2)COC(c2ccc(OCCCO)cc2)=N1 | 1.08 | -0.275 (inactive) | 0.298 | -0.13 | 0.777 | 3.27 | 1.6 | 1.28 | 0.191 | 1.16
15 | COC(=O)c1c(CC[C@@H](CO)NC(=O)N[C@@H](C)Cn2cc(-c3ccccn3)nn2)oc(C(C)=O)c1C(=O)OC | -0.373 | 0.615 (inactive) | 0.11 | -0.0995 | 0.708 | 0.267 | -0.555 | 0.871 | 0.204 | 0.743
16 | C=CCNC(=O)[C@@H]1[C@H]2C(=O)O[C@H](c3ccccc3)[C@H](c3ccccc3)N2[C@H](c2ccc(O)cc2)[C@@]12C(=O)N(C(=O)OCCOC)c1ccc(C#CC3=CCCCC3)cc12 | 0.179 | 0.683 (inactive) | 0.138 | -0.14 | 0.32 | 1.57 | 0.354 | 1.28 | 0.673 | 0.737
